PKM2 activator: increases activity of human pyruvate kinase M2; P14618; purified PKM2, Kinase-Glo ATP luminescence, activation; response scale: 0% is enzyme alone, no compound; Potency, µM (top dose mostly 57.5 µM), hits mostly activators; actives 0.34% (n = 260,000); note: nearly all actives have a fitted effect of over 55% in size
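Purified hPK-M2 (>95%) run at intermediate activity with 0.1 mM ADP and 0.5 mM PEP in 50 mM imidazole pH 7.2, KCl, MgCl2; 1 h room temperature. ATP formed read by Kinase-Glo luminescence; normalized to uninhibited and no-enzyme controls.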
Gal4-VP16 FLuc: counter-screen for ROR gamma inhibitors: Gal4-VP16 reporter | Potency, µM (titrated, usually from 53.6 µM), most hits filed as inhibitors | AID 2546 | Drosophila S2 Gal4-VP16 UAS-luciferase, luminescence, 20 h | actives 3.5% (n = 310,000);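 note: Gal4-VP16 expression switched on by copper sulfate through the metallothionein promoter; nearly all actives have a fitted effect of over 50% in size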
Six1-Eya2 inh: blocks human Six1 binding to Eya2; activity change, % (no concentration beside the values); AlphaScreen GST-Six1/His-Eya2 binding, biochemical; hits give low values; actives 0.56% (n = 360,000); in the data active = activity change below about -65%; inconclusive = mostly about -30% to -63%
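GST-Six1 + His-Eya2 (5X stock: 250/500 nM); Tris pH 8.0, 300 mM NaCl, 0.05% BSA, 0.02% Tween 20; GSH donor/Ni acceptor beads; 1 h 37 °C dark; AlphaScreen readout.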
RORgamma inh: inhibitors of mouse ROR gamma transcriptional activity | P51450 | Drosophila S2 Gal4-RORgamma UAS-luciferase reporter, 20 h | Potency, µM (titrated, usually from 53.6 µM), most hits filed as inhibitors | actives 5.4% (n = 310,000) | AID 2551; note: nearly all actives have a fitted effect of over 60% in size
Target sequence (P51450 whole entry, looked up, the tested form may be a part): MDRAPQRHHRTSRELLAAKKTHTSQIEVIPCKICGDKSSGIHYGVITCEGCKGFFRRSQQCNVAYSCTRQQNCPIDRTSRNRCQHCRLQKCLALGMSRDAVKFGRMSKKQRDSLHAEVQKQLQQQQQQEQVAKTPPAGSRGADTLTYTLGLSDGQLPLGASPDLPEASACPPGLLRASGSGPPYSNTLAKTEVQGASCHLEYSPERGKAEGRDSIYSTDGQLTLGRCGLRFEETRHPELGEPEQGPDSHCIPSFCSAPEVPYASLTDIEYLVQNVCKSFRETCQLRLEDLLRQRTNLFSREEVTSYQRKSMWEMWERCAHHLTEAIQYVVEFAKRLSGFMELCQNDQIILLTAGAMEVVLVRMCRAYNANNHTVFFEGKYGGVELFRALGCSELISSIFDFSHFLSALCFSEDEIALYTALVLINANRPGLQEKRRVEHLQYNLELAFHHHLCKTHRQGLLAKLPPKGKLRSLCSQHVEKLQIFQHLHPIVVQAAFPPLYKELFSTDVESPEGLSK
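Using a luciferase readout, inhibitors were identified by reduced reporter activity in Drosophila cells coexpressing a copper-inducible Gal4–ROR gamma fusion and UAS-driven Photinus luciferase, incubated 20 hr after 700 uM copper sulfate.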
CtBP-E1A inh: inhibitors of CtBP/E1A interaction | AlphaScreen GST-E1A/His-CtBP binding, 1536-well; hits give low values | AID 651724 | actives 0.49% (n = 340,000) | activity change, % (test concentration not listed); in the data active = activity change below about -65%; inconclusive = mostly about -30% to -63%
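GST-E1A and His-tagged CtBP (125 nM each as 5X stock) were preincubated with pin-transferred compound for 2 h at 37 °C in the dark, then glutathione donor and nickel acceptor beads were added for 1 h before AlphaScreen reading.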
Numbers stand for hits; [ ] = remark or other dose. Compounds with a hit are over-represented: about 5.6% of the library has one in this group of screens. Unless noted, calls come from the whole dose curve; as a rule, active = well fitted curve in the direction sought with a large enough effect; inconclusive = small, poorly fitted or top-dose-only effect, or another doubt; inactive = no such curve, though single readings can be large; an effect the other way counts as inactive or inconclusive.

How did Cc1cc(C)n(CCCNC(=O)c2ccc(C)c(S(=O)(=O)N3CCOCC3)c2)n1 do in these assays?
Six1-Eya2 inh: inactive; CtBP-E1A inh: inactive

Results for Cc1ccc2nc(-c3ccccn3)[nH]c2c1 ?
PKM2 activator: inactive; Gal4-VP16 FLuc: 6.31µM; Six1-Eya2 inh: inactive; RORgamma inh: 3.98µM; CtBP-E1A inh: inactive

What do the screens show for `Cc1cc(C)c(O)c(NC(=S)NC(=O)Cc2ccccc2)c1`?
PKM2 activator: inactive; Gal4-VP16 FLuc: 5.62µM; Six1-Eya2 inh: inactive; RORgamma inh: 10µM; CtBP-E1A inh: inactive

How did CCCc1cc(C(=O)NNC(=S)NCC2CCCO2)cs1 (stereo unspecified) do in these assays?
PKM2 activator: inactive; Gal4-VP16 FLuc: inactive; Six1-Eya2 inh: inactive; RORgamma inh: inactive; CtBP-E1A inh: inactive

Results for NNC(=O)c1cc(-c2cccs2)nc2ccccc12 ?
PKM2 activator: inactive; Gal4-VP16 FLuc: inactive; Six1-Eya2 inh: inactive; RORgamma inh: 20µM

What do the screens show for `COc1cccc(N2CCN(c3ncnc4c3[nH]c3ccc(F)cc34)CC2C)c1` (stereo unspecified)?
PKM2 activator: inactive; Gal4-VP16 FLuc: 7.08µM; Six1-Eya2 inh: inconclusive; RORgamma inh: inconclusive; CtBP-E1A inh: inactive

What do the screens show for `CC(C)(C)Cc1nc2ccccc2n1CCc1ccccc1`?
PKM2 activator: inactive; Gal4-VP16 FLuc: 16µM; Six1-Eya2 inh: inactive; RORgamma inh: 7.9µM; CtBP-E1A inh: inactive

What do the screens show for `COc1ccccc1NS(=O)(=O)c1cccc(C(=O)NCC2(N3CCCCC3)CCCCC2)c1`?
Six1-Eya2 inh: inactive; CtBP-E1A inh: inactive

How did COc1ccc(N2CCN(Cc3cc(=O)c(OCC(=O)NC4CCCC4)co3)CC2)cc1 do in these assays?
Six1-Eya2 inh: inactive; CtBP-E1A inh: inactive

Results for COCCCNC(=O)c1ccc2c(=O)n(Cc3ccc(Cl)cc3)c(=S)[nH]c2c1 ?
Gal4-VP16 FLuc: inconclusive; Six1-Eya2 inh: inactive; RORgamma inh: 18µM

What do the screens show for `CC(=O)c1c(C)[nH]c(C(=O)OCCOc2ccccc2)c1C`?
PKM2 activator: inactive; Gal4-VP16 FLuc: 8.91µM; Six1-Eya2 inh: inactive; RORgamma inh: 11.2µM; CtBP-E1A inh: inactive

What do the screens show for `Cc1c(CCC(=O)O)c(=O)oc2cc3oc4c(c3cc12)CCCC4`?
PKM2 activator: inactive; Gal4-VP16 FLuc: inconclusive; Six1-Eya2 inh: inactive; RORgamma inh: inconclusive; CtBP-E1A inh: inactive

Results for O=C(Nc1nc2ccccc2s1)C1c2ccccc2Oc2ccccc21 ?
PKM2 activator: inactive; Gal4-VP16 FLuc: inconclusive; Six1-Eya2 inh: inactive; RORgamma inh: 11µM; CtBP-E1A inh: inactive

What do the screens show for `COCCN1CCN(C(=O)c2ccc3nc(Cc4ccc(OC)c(OC)c4)oc3c2)CC1`?
PKM2 activator: inactive; Gal4-VP16 FLuc: 7.08µM; Six1-Eya2 inh: inactive; RORgamma inh: inconclusive; CtBP-E1A inh: inactive

What do the screens show for `COc1ccc(NCc2nc3ccccc3n2CCOc2ccc(C)cc2)cc1`?
PKM2 activator: inactive; Gal4-VP16 FLuc: inconclusive; Six1-Eya2 inh: inconclusive; RORgamma inh: 20µM; CtBP-E1A inh: inactive

What do the screens show for `Cc1cc(C(=O)N/N=C/c2cc(Br)cc([N+](=O)[O-])c2O)c2ccccc2n1`?
PKM2 activator: inactive; Gal4-VP16 FLuc: 3.2µM; Six1-Eya2 inh: -87; RORgamma inh: 2µM; CtBP-E1A inh: -94

What do the screens show for `CC1=CC(C)(C)NC(=S)N1c1cccc(Cl)c1`?
Six1-Eya2 inh: inactive; CtBP-E1A inh: inactive

Results for OC[C@@H]1CN(CCN2CCOCC2)C[C@H](n2cnc3c(NC4CCCC4)ncnc32)O1 ?
Six1-Eya2 inh: inactive; CtBP-E1A inh: inactive

How did O=[N+]([O-])c1ccc(O)c(C=Nc2cccc3ccccc23)c1 do in these assays?
PKM2 activator: inactive[11.5 µM]; Gal4-VP16 FLuc: inactive; Six1-Eya2 inh: inactive; RORgamma inh: inactive; CtBP-E1A inh: inactive

Results for OCC(CO)(CO)N=Cc1cc(Br)ccc1O ?
PKM2 activator: inactive; Gal4-VP16 FLuc: inactive; Six1-Eya2 inh: inactive; RORgamma inh: inactive; CtBP-E1A inh: inactive

Results for C=CCC1(CC=C)CCCN1C(=O)c1cc(COc2cccc(C(F)(F)F)c2)on1 ?
PKM2 activator: inactive; Gal4-VP16 FLuc: 12.6µM; Six1-Eya2 inh: inactive; RORgamma inh: inactive; CtBP-E1A inh: inactive

Results for CCNC(=O)N(C)c1c(CC)nc2ccc(C(=O)N3CCN(C(=O)c4ccco4)CC3)cn12 ?
Six1-Eya2 inh: inactive; CtBP-E1A inh: inactive

Results for CCC1(c2ccccc2)NC(=O)N(CC(=O)NCc2ccc(C)cc2)C1=O (stereo unspecified) ?
Gal4-VP16 FLuc: inactive; Six1-Eya2 inh: inactive; RORgamma inh: inactive; CtBP-E1A inh: inactive

What do the screens show for `Cn1c(CSCc2ccc(F)cc2)nnc1SCC(=O)Nc1cccc(C(=O)O)c1`?
PKM2 activator: inactive; Gal4-VP16 FLuc: inactive; Six1-Eya2 inh: inactive; RORgamma inh: inactive; CtBP-E1A inh: inactive

What do the screens show for `COc1ccc(-c2cc(=O)n(-c3nc4ccccc4[nH]3)[nH]2)cc1`?
PKM2 activator: inactive; Gal4-VP16 FLuc: inactive; Six1-Eya2 inh: inconclusive; RORgamma inh: inactive; CtBP-E1A inh: -65

Results for CCOC(=O)C1=C(C)N(C)C(=O)NC1c1ccccc1OC (stereo unspecified) ?
PKM2 activator: inactive; Six1-Eya2 inh: inactive; RORgamma inh: inactive[0.365 µM]; CtBP-E1A inh: inactive

How did CCCCC(=O)Nc1nc2ccc(C(=O)OC)cc2s1 do in these assays?
PKM2 activator: inactive; Gal4-VP16 FLuc: inconclusive; Six1-Eya2 inh: inactive; RORgamma inh: 8.91µM; CtBP-E1A inh: inactive

Results for O=C(NNS(=O)(=O)c1ccc(C(F)(F)F)cc1)c1cnn(-c2ccccc2)c1C(F)(F)F ?
PKM2 activator: inactive; Gal4-VP16 FLuc: inactive; Six1-Eya2 inh: inactive; RORgamma inh: inactive

What do the screens show for `N#C/C(=C\c1ccc(C(=O)O)cc1)c1nc2sc3c(c2c(=O)[nH]1)CCCC3`?
PKM2 activator: inactive; Gal4-VP16 FLuc: inactive; Six1-Eya2 inh: inactive; RORgamma inh: inactive; CtBP-E1A inh: inactive

How did O=C(CN(C(=O)c1csnn1)c1ccc(Cl)cc1)NCCc1ccccc1 do in these assays?
PKM2 activator: inactive; Gal4-VP16 FLuc: inactive; Six1-Eya2 inh: inactive; RORgamma inh: inactive; CtBP-E1A inh: inactive

How did Nn1c(SC/C=C/c2ccccc2)nnc1-c1cccnc1 do in these assays?
PKM2 activator: inactive; Gal4-VP16 FLuc: inactive; Six1-Eya2 inh: inactive; RORgamma inh: inactive; CtBP-E1A inh: inactive

How did Cc1ccc(CNc2ccc3c(c2)ncn3C(C)(C)C)cc1 do in these assays?
PKM2 activator: inactive; Gal4-VP16 FLuc: inconclusive; Six1-Eya2 inh: inactive; RORgamma inh: 1.4µM; CtBP-E1A inh: inactive

Results for C/C(=N\NC(=O)C(C)n1nc(C)c([N+](=O)[O-])c1C)c1ccccc1O (stereo unspecified) ?
PKM2 activator: inactive; Gal4-VP16 FLuc: 0.178µM; Six1-Eya2 inh: inactive; RORgamma inh: 0.141µM; CtBP-E1A inh: inactive
